# Experimental data from PubChem BioAssay AID2501 (Southern Research Specialized Biocontainment Screening …, 2010).
# About 1,200 (55%) of roughly 2,200 compounds were called active. Cut-off not given; nearly all actives show IC50 up to about 92 µM. The set was probably picked from earlier hits. The list shows a part of the results.
# Assay: counter assay for TAg ATPase ADP read-out – biochemical, ADP-Hunter, fluorescence, counter-screen (AID 2501);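 further: purified T antigen ATPase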
# Details: series mostly up to 100 µM
row,Compound,IC50
1,CN(C)c1ccc(NC2=C([N+](=O)[O-])CS(=O)(=O)C2)cc1,3.14 µM (active)
2,Oc1ccc(NCc2cccs2)cc1,4.39 µM (active)
3,O=C1CC(c2ccc(O)c(O)c2)Oc2cc(O)cc(O)c21 (configuration not stated),4.23 µM (active)
4,Cc1csc(NC(=O)NC2(C(F)(F)F)Oc3ccccc3O2)n1,12 µM (active)
5,Cc1[nH]c2ccccc2c1-c1csc(NC(=O)CSCC(=O)O)n1,14.6 µM (active)
6,Cc1cccc(C)c1NC(=O)C(c1ccc([N+](=O)[O-])cc1)N(C)C(=O)c1ccccn1 (configuration not stated),inactive
7,COc1cc(/C=N\Nc2cc(=O)n(C)c(=O)n2C)ccc1O,4.97 µM (active)
8,CCCCCCN=C(C)c1ccccc1O,inactive
9,COc1ccc([C@@H]2[C@@H]3C(=O)N(C(C)(C)C)C(=O)[C@@H]3[C@]3(C)C(=O)N(c4ccc(C)cc4)C(=O)N23)cc1,inactive
10,C=CCOC(=O)C1=C(C)N=c2s/c(=C3\C(=O)N(CC(=O)O)c4ccccc43)c(=O)n2C1c1ccc(OC)cc1 (configuration not stated),inactive
11,O=C(NCc1cccnc1)C(=O)Nc1cc2c3c(c1)CC(=O)N3CCC2,inactive
12,O=C(/C=C/c1ccc(O)c(O)c1)c1ccccc1O,6.57 µM (active)
13,CC1=C(C#N)c2nc(N)c(C#N)c(C)c2/C1=C\c1ccc(OCC(=O)O)c(Cl)c1,95.7 µM (active)
14,CCOC(=O)c1c(C)n(C)c2ccc(OCC(O)CN(CC)CC)cc12 (configuration not stated),inactive
15,Nc1cc(C(=O)O)c(N)c2c1C(=O)c1ccccc1C2=O,14.7 µM (active)
16,CC1(c2ccccc2)NC(=O)N(CC(=O)Nc2ccc(S(=O)(=O)Nc3ncccn3)cc2)C1=O (configuration not stated),inactive
17,O=Cc1sc(=O)n(Cc2cccc(C(=O)O)c2)c1Cl,inactive
18,OC1CN=C2CCCc3c2n(c2ccc(Cl)cc32)C1 (configuration not stated),inactive
19,C#CCOCCOCCOCCNc1nc(N2CCN(C(=O)CCCCCCCCCCNC(=O)[C@H]([C@@H](C)CC)n3cc(CCCCN=C(N)N)nn3)CC2)nc(N2CCN(C(=O)CCCCCCCCCCNC(=O)[C@H]([C@@H](C)CC)n3cc(CCCCN=C(N)N)nn3)CC2)n1,inactive
20,O=C(COc1ncnc2sccc12)N1CCN(c2ccccc2)CC1,inactive
21,O=S(=O)(Nc1cc(Sc2cccc3cccnc23)c(O)c2ccccc12)c1ccc(F)cc1,inactive
22,CCOC(=O)C[n+]1c(C)sc2ccc(OC)cc21,inactive
23,COc1cc(/C=N/NC(=O)c2cccs2)ccc1O,4.58 µM (active)
24,O=C1NC(C(=O)O)=CC(c2ccc([N+](=O)[O-])cc2)N1 (configuration not stated),inactive
25,O=C(NCCO)c1ccc2nc(-c3ccco3)c(-c3ccco3)nc2c1,inactive
26,COc1ccc(/C=C2\C(=O)ON=C2c2ccccc2)cc1,inactive

row,Compound,IC50
1,COc1cc([C@@H]2Oc3cc(C4Oc5cc(O)cc(O)c5C(=O)[C@H]4O)ccc3O[C@H]2CO)ccc1O (some centres not stated),31.4 µM (active)
2,COc1ccc(-c2csc(NNC3=NCCCCC3)n2)cc1,40 µM (active)
3,Oc1cccc(/C=N/NC(=S)Nc2cccnc2)c1O,8.21 µM (active)
4,CCC(=O)NC(C)C(c1cccs1)N1CCN(c2ccccc2)CC1 (configuration not stated),inactive
5,CN(C)c1ccc(NC(=O)c2ccc(N3CCOCC3)nc2)cc1,3.34 µM (active)
6,CCOc1cc(/C=C2\NC(=S)N(c3c(C)n(C)n(-c4ccccc4)c3=O)C2=O)ccc1O,3.07 µM (active)
7,COc1ccc(CC(O)COS(N)(=O)=O)cc1 (configuration not stated),inactive
8,CC(=O)NS(=O)(=O)c1ccc(NC(=S)NC(=O)Cc2ccccc2)cc1,inactive
9,COc1ccc(/C=C2\C(=O)ON=C2c2ccccc2)cc1OC,inactive
10,Oc1ccc(/C=N/Nc2nccnc2Cl)c(O)c1,11.8 µM (active)
11,COc1ccc(CCNC(=O)c2cc(-c3ccc4c(c3)OCO4)on2)cc1OC,inactive
12,Cc1ccc(C2C=NN(c3ccccc3)C2=O)cc1 (configuration not stated),12.2 µM (active)
13,COc1ccc(NC2SC(=O)N(C)C2=O)cc1 (configuration not stated),91 µM (active)
14,COc1ccc(S(=O)(=O)Nc2c(O)ccc3ccccc23)cc1OC,54.9 µM (active)
15,O=C1CCCC/C1=C\Nc1ccc(O)cc1,4.32 µM (active)
16,COc1ccc2[nH]c3c(=O)n(CCCCC(=O)NCCN4CCCC4)c(=S)[nH]c3c2c1,6.28 µM (active)
17,O=C1/C(=C\c2ccc(O)c(O)c2)N=C2CCCCCN12,4.83 µM (active)
18,Cc1cc(C)c2c(CCl)cc(=O)oc2c1,inactive
19,CCNC(=O)NC(=O)C(C)OC(=O)c1cc(S(=O)(=O)N2CCCCCC2)ccc1OC (configuration not stated),inactive
20,COC(=O)c1ccccc1-n1c(C)nc(=O)c(-c2ccccc2)c1C,inactive
21,Cc1nc(N)sc1N=Nc1c(C)n(C)n(-c2ccccc2)c1=O,10.3 µM (active)
22,COc1ccc(C(=O)CCNc2ccc(C)c(Cl)c2)cc1,inactive
23,CCCCCCNC(=O)N[C@H](C(=O)NCCC[C@H]1CN2C(=NC[C@H]2C)N1CCC(c1ccccc1)c1ccccc1)C(C)O (some centres not stated),inactive
24,COc1cc(/C=C2\CCc3c2nc2ccccc2c3C(=O)O)cc(OC)c1OC,inactive
25,COc1cc(C(=O)Nc2ccc(O)cc2)ccc1OC(C)=O,3.55 µM (active)
26,CC1CCN(CC(C)OC(=O)c2ccc3c(c2)OCCO3)CC1 (configuration not stated),inactive

row,Compound,IC50
1,Oc1ccc(-c2nc(=S)[nH][nH]2)cc1,2.49 µM (active)
2,CC(C)(C)c1ccc(OCCC(=O)NNC(=O)c2ccccc2)cc1,41.8 µM (active)
3,Cc1occc1C(=O)N/N=C/C=C/c1ccc(N(C)C)cc1,12.2 µM (active)
4,CC[N+]1(CC(O)COC2CC(C)CC(C)(C)C2)CCOCC1 (configuration not stated),inactive
5,CC(=O)c1ccc2c(c1)C1C=CCC1C(C(=O)O)N2 (configuration not stated),inactive
6,Nc1ccc(OCC(O)C[n+]2ccc(CCS(=O)(=O)[O-])cc2)cc1 (configuration not stated),4.65 µM (active)
7,Cc1c(NC(=O)c2cnn3c2NC(c2ccccc2)CC3C(F)(F)F)c(=O)n(-c2ccccc2)n1C (configuration not stated),inactive
8,CCOC(=O)c1ccc(-c2c(-c3ccc4c(c3)OCO4)noc2-c2ccsc2)cc1F,inactive
9,CCOc1ccc(NCc2cccn2-c2nnc(N3CCC(C(=O)NCCCN4CCCCC4C)CC3)s2)cc1 (configuration not stated),6.99 µM (active)
10,COCCCNC(=S)N/N=C/c1ccc(O)cc1O,6.62 µM (active)
11,COc1ccc(N=Cc2c[nH][nH]c2=O)cc1,9.97 µM (active)
12,CSc1nc(O)c(C(c2ccc(OC(C)C)cc2)c2c(O)nc(SC)[nH]c2=O)c(=O)[nH]1,inactive
13,Cc1ccc(-c2c3c([nH]c(=S)c2C#N)CCCC3)o1,inactive
14,COc1ccc(C2=CC3=C(Br)C(=O)C(C)(OC(=O)c4cccs4)C(=O)C3=CO2)cc1 (configuration not stated),inactive
15,CCCCn1c(-c2cccc3ccccc23)nc2cc3[nH]c(=O)c(C(C)C)nc3cc21,inactive
16,O=C1CCC(CCC(=O)N2CCCC(C(=O)c3cccc(C(F)(F)F)c3)C2)=NN1 (configuration not stated),inactive
17,CC(C)c1ccc(C2CC(=O)N3CN(C)CSC3=C2C#N)cc1 (configuration not stated),inactive
18,CC(C)N=C(NC#N)SCc1ccc(Br)cc1,inactive
19,CC(C)c1ccc(CNc2nnnn2C)cc1,inactive
20,Cc1ncc(CO)c(/C=N/NC(=O)c2cc(O)c(O)c(O)c2)c1O,inactive
21,O=C(O)c1ccccc1NS(=O)(=O)c1ccc(NNC(=S)Nc2ccc(OC(F)F)cc2)c([N+](=O)[O-])c1,23 µM (active)
22,COc1ccc(N=c2scc(C)n2CCCN2CCCC2=O)cc1,6.36 µM (active)
23,COc1cc(/C=N/NC(=S)NCCN2CCOCC2)ccc1O,2.37 µM (active)
24,Cc1cc(C)nc(SCc2cc(=O)c(OC(=O)c3ccc(S(=O)(=O)N4CCCC4)cc3)co2)n1,inactive
25,O=[N+]([O-])c1cccc(NC(=S)NCc2ccncc2)c1,inactive
26,CCS(=O)(=O)C1=NN2C(=N)/C(=C\c3ccc(OC(=O)c4ccco4)c(OC)c3)C(=O)N=C2S1,54.2 µM (active)

row,Compound,IC50
1,O=S(=O)(c1ccc(NC(=S)N2CCN(c3ccc(O)cc3)CC2)cc1)N1CCOCC1,4.49 µM (active)
2,Cc1ccc(S(=O)(=O)N2[C@@H](c3ccc(Cl)cc3)C(C(=O)O)=CC[C@H]2c2ccc(Cl)cc2)cc1,inactive
3,Fc1cccc(Cl)c1Cn1nnc(-c2ccc(N3CCOCC3)cc2)n1,inactive
4,COc1cc(/C=N/NC(=O)CNc2n[nH]c(=O)[nH]c2=O)ccc1O,2.93 µM (active)
5,Cc1cccc(-c2nn(-c3ccccc3)cc2C(=O)Nc2cccc(S(=O)(=O)NC3=NCCC3)c2)c1,inactive
6,CC(=O)Nc1ccc(S(=O)(=O)N2CCN(Cc3ccccc3[N+](=O)[O-])CC2)cc1,inactive
7,O=C(NC1CCCCCC1)c1cccnc1Sc1ccc(Cl)cc1,inactive
8,Cc1ccc(/C=N\NC(=O)COc2ccc(C)cc2[N+](=O)[O-])cc1,23.3 µM (active)
9,CC(=O)Nc1ccc(OCCOc2ccc(/C=C3\C(=N)N4N=C(C)SC4=NC3=O)cc2)cc1,inactive
10,CN(C)c1nn(C(=O)Nc2ccc(Cl)cc2Cl)cc1-c1ccccc1,14.8 µM (active)
11,COc1cc(/C=C2\SC(=Nc3ccc(Cl)c(C(=O)O)c3)NC2=O)c(Br)c(Br)c1O,3.98 µM (active)
12,O=C1ON=C(c2ccccc2)/C1=C/c1ccc(O)c(O)c1,7.26 µM (active)
13,Nc1ccc(-c2nc3c(Cl)c(N)ccc3[nH]2)cc1,3.24 µM (active)
14,Cc1cc(=O)[nH]c(N/N=C/c2c[nH]c3ccccc23)n1,5.41 µM (active)
15,CC(C)n1c(=S)[nH]c2c1c(=O)[nH]c(=O)n2C,92 µM (active)
16,CCN(CC)c1ccc(NC(=O)c2ccccc2F)cc1,4.71 µM (active)
17,COC/C=C/C1=CC2=CC(=O)C(C)(OC(=O)c3ccco3)C(=O)C2=CO1 (configuration not stated),2.83 µM (active)
18,Cc1cccc(N2NC(=O)/C(=C/c3ccc(-c4ccc(Cl)c(C(=O)O)c4)o3)C2=O)c1,31.9 µM (active)
19,Oc1cc2c(cc1O)C1c3ccc(O)c(O)c3OCC1(O)C2 (configuration not stated),inactive
20,CC(C)(C)c1ccc(C(=O)n2cnc3ccccc32)cc1,inactive
21,CN(C)c1ccc(NC(=O)CN2C(=O)CC(c3ccccc3)=Nc3ccccc32)cc1,5.09 µM (active)
22,Cc1ccnc(NC(=S)NC(=O)/C=C/c2ccco2)c1,inactive
23,Nc1c(C=C2C=CC(=O)C=C2)c(=O)nc2sc(CC(=O)N3CCCCC3)nn12,12.5 µM (active)
24,O=C(CCS(=O)(=O)c1ccc(Cl)cc1)Oc1ccc2c(c1)OCO2,78 µM (active)
